# Data reported in the supplement of paper PMC8728848.
# About 410 targets per protein were measured; listed, in parts, are those with the strongest signals and a random draw of the rest.
# Key:
# Assay in all cases: glycan array binding signal (z-score within array); higher = stronger binding
# Conditions in all cases: glycan notation: IUPAC condensed, linker removed; mutation: R343I
# Fuc(a1-2)Gal(b1-4)Glc6S = target: Fuc(a1-2)Gal(b1-4)Glc6S
# Method in brief: (§1)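 The binding signal is a Z-score computed within each array. Data were drawn from 3228 arrays in the Consortium for Functional Glycomics database, restricted to those with a known protein sequence. Scores were averaged over arrays of the same protein sequence at different concentrations or buffers, and over linkers, and negative values can be taken as non-binding.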
# Fuc(a1-2)[Gal(a1-3)]Gal = target: Fuc(a1-2)[Gal(a1-3)]Gal
# Method in brief: as §1
# [1] = target: Fuc(a1-2)[Gal(a1-3)]Gal(b1-3)GlcNAc
# Method in brief: as §1
# [2] = target: Fuc(a1-2)[GalNAc(a1-4)]Gal(b1-4)GlcNAc
# Method in brief: as §1
# Fuc(a1-3)GlcNAc = target: Fuc(a1-3)GlcNAc
# Method in brief: as §1
# [3] = target: Fuc(a1-3)[Gal(b1-4)]GlcNAc(b1-2)Man(a1-3)[Fuc(a1-3)[Gal(b1-4)]GlcNAc(b1-2)Man(a1-6)]Man(b1-4)GlcNAc(b1-4)GlcNAc
# Method in brief: as §1
# [4] = target: Fuc(a1-3)[Gal(b1-4)]GlcNAc(b1-2)Man(a1-6)[Gal(b1-4)GlcNAc(b1-2)Man(a1-3)]Man(b1-4)GlcNAc(b1-4)GlcNAc
# Method in brief: as §1
# Gal(a1-2)Gal = target: Gal(a1-2)Gal
# Method in brief: as §1
# Gal(a1-3)GalNAc = target: Gal(a1-3)GalNAc
# Method in brief: as §1
# Gal(a1-4)GlcNAc = target: Gal(a1-4)GlcNAc
# Method in brief: as §1
# [5] = target: Gal(b1-3)[GlcNAc(b1-6)]GalNAc
# Method in brief: as §1
# [6] = target: Gal(b1-3)[Neu5Ac(b2-6)]GalNAc
# Method in brief: as §1
# [7] = target: Gal(b1-4)GalNAc(a1-3)[Fuc(a1-2)]Gal(b1-4)GlcNAc
# Method in brief: as §1
# [8] = target: Gal(b1-4)GlcNAc(b1-6)GalNAc
# Method in brief: as §1
# [9] = target: GlcNAc(b1-2)Man(a1-3)[GlcNAc(b1-2)Man(a1-6)]Man(b1-4)GlcNAc(b1-4)GlcNAc
# Method in brief: as §1
# GlcNAc(b1-3)Man = target: GlcNAc(b1-3)Man
# Method in brief: as §1
# [10] = target: GlcNAc(b1-4)[GlcNAc(b1-6)]GalNAc
# Method in brief: as §1
# [11] = target: Man(a1-2)Man(a1-2)Man(a1-3)Man
# Method in brief: as §1
# [12] = target: Man(a1-2)Man(a1-3)[Man(a1-2)Man(a1-6)]Man(a1-6)[Man(a1-2)Man(a1-2)Man(a1-3)]Man
# Method in brief: as §1
# [13] = target: Man(a1-2)Man(a1-3)[Man(a1-6)]Man(a1-6)[Man(a1-2)Man(a1-3)]Man(b1-4)GlcNAc(b1-4)GlcNAc
# Method in brief: as §1
# [14] = target: Man(a1-2)Man(a1-6)[Man(a1-3)]Man(a1-6)[Man(a1-2)Man(a1-2)Man(a1-3)]Man
# Method in brief: as §1
# Man(a1-3)[Man(a1-6)]Man = target: Man(a1-3)[Man(a1-6)]Man
# Method in brief: as §1
# Man(a1-6)Man = target: Man(a1-6)Man
# Method in brief: as §1
# [15] = target: Neu5Ac(a2-3)Gal(b1-3)GlcNAc(b1-3)Gal(b1-3)GlcNAc
# Method in brief: as §1
# [16] = target: Neu5Ac(a2-3)Gal(b1-3)GlcNAc6S
# Method in brief: as §1
# [17] = target: Neu5Ac(a2-3)Gal(b1-4)GlcNAc(b1-3)Gal(b1-4)GlcNAc
# Method in brief: as §1
# [18] = target: Neu5Ac(a2-3)Gal(b1-4)GlcNAc(b1-6)[Neu5Ac(a2-3)Gal(b1-3)]GalNAc
# Method in brief: as §1
# Neu5Ac(a2-6)GalNAc = target: Neu5Ac(a2-6)GalNAc
# Method in brief: as §1
# [19] = target: Neu5Ac(a2-8)Neu5Ac(a2-3)Gal(b1-4)Glc
# Method in brief: as §1
binder,measurement,setting,value
Surfactant Protein D (Human); Neck + Carbohydrate Recognition Domain (NCRD) (Homo sapiens) (protein) MLLFLLSALVLLTQPLGYLEAEMKTYSHRTMPSACTLVMCSSVESGLPGRDRDGREGPRGEKGDPGLPGAAGQAGMPGQAGPVGPKGDNGSVGEPGPKGDTGPSGPPGPPGVPGPAGREGALGKQGNIGPQGKPGPKGEAGPKGEVGAPGMQGSAGARGLAGPKGERGVPGERGVPGNTGAAGSAGAMGPQGSPGARGPPGLKGDKGIPGDKGAKGESGLPDVASLRQQVEALQGQVQHLQAAFSQYKKVELFPNGQSVGEKIFKTAQFVKPFTEAQLLCTQAGGQLASPRSAAENAALQQLVVAKNEAAFLSMTDSKTEGKFTYPTGESLVYSNWAPGEPNDDGGSEDCVEIFTNGKWNDIACGEKRLVVCEF,glycan array binding signal (z-score),Fuc(a1-2)Gal(b1-4)Glc6S,-0.274
same,glycan array binding signal (z-score),Fuc(a1-2)[Gal(a1-3)]Gal,-0.265
same,glycan array binding signal (z-score),[1],-0.272
same,glycan array binding signal (z-score),[2],-0.266
same,glycan array binding signal (z-score),Fuc(a1-3)GlcNAc,5.51
same,glycan array binding signal (z-score),[3],-0.264
same,glycan array binding signal (z-score),[4],-0.272
same,glycan array binding signal (z-score),Gal(a1-2)Gal,-0.275
same,glycan array binding signal (z-score),Gal(a1-3)GalNAc,-0.268
same,glycan array binding signal (z-score),Gal(a1-4)GlcNAc,-0.27
same,glycan array binding signal (z-score),[5],-0.274
same,glycan array binding signal (z-score),[6],-0.276
same,glycan array binding signal (z-score),[7],-0.263
same,glycan array binding signal (z-score),[8],-0.275
same,glycan array binding signal (z-score),[9],5.45
same,glycan array binding signal (z-score),GlcNAc(b1-3)Man,-0.076
same,glycan array binding signal (z-score),[10],-0.05
same,glycan array binding signal (z-score),[11],4.64
same,glycan array binding signal (z-score),[12],4.37
same,glycan array binding signal (z-score),[13],4.08
same,glycan array binding signal (z-score),[14],4.33
same,glycan array binding signal (z-score),Man(a1-3)[Man(a1-6)]Man,0.263
same,glycan array binding signal (z-score),Man(a1-6)Man,-0.261
same,glycan array binding signal (z-score),[15],-0.268
same,glycan array binding signal (z-score),[16],-0.275
same,glycan array binding signal (z-score),[17],-0.278
same,glycan array binding signal (z-score),[18],-0.275
same,glycan array binding signal (z-score),Neu5Ac(a2-6)GalNAc,-0.269
same,glycan array binding signal (z-score),[19],-0.267
